In PubChem BioAssay AID1159580 (chemical genetic matrix, 2015):
Where “and” joins values, the source holds several entries; their conditions need not be identical. Identical values can stand only once. Out of some 5,500 compounds screened, about 2,000 (36%) were called active. Not shown: some 18% with an inconclusive outcome. No stated cut-off is given here; in the data, active means normalized growth mostly below about 0.91 (no sharp cut-off); inconclusive means no clear call, values can overlap the other calls; inactive means mostly above about 0.92. The list shows a part of the results.

Assay: chemical genetic growth profiling, strain panel (AID 1159580);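 further: tested at 20 µM; growth read once vehicle control cultures reached saturation at 30 °C; 1 = growth at the plate median or of vehicle wells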
Details: S. cerevisiae deletion strains, growth OD

Measured: normalized growth

CO[C@@]1(NC(=O)C(C(=O)O)c2ccc(O)cc2)C(=O)N2C(C(=O)O)=C(CSc3nnnn3C)CO[C@@H]21 (stereo partly specified)
inactive: locus YAL013W, strain DEP1, stronger effect = lower value 1.01 | locus YAL021C, strain ccr4, stronger effect = lower value 0.993 | locus YAL026C, strain drs2, stronger effect = lower value 1 | locus YAL030W, strain snc1, stronger effect = lower value 0.982 | locus YBL061C, strain skt5, stronger effect = lower value 0.979 | locus YBR021W, strain FUR4, stronger effect = lower value 0.998 | locus YBR023C, strain chs3, stronger effect = lower value 0.994 | locus YBR171W, strain sec66, stronger effect = lower value 0.984 | locus YBR229C, strain ROT2, stronger effect = lower value 1 | locus YBR231C, strain swc5, stronger effect = lower value 0.956 | locus YBR279W, strain paf1, stronger effect = lower value 0.995 | locus YCL011C, strain gbp2, stronger effect = lower value 0.955 | locus YCL016C, strain dcc1, stronger effect = lower value 0.955 | locus YCL029C, strain bik1, stronger effect = lower value 1.03 | locus YCL061C, strain MRC1, stronger effect = lower value 1 | locus YCL069W, strain vba3, stronger effect = lower value 0.991 | locus YCR088W, strain abp1, stronger effect = lower value 0.984 | locus YDL005C, strain med2, stronger effect = lower value 0.991 | locus YDL035C, strain GPR1, stronger effect = lower value 0.999 | locus YDL040C, strain nat1, stronger effect = lower value 0.989 | locus YDL074C, strain BRE1, stronger effect = lower value 1.03 | locus YDL101C, strain DUN1, stronger effect = lower value 1.01 | locus YDL134C, strain PPH21, stronger effect = lower value 1 | locus YDL185W, strain tfp1, stronger effect = lower value 1.03 | locus YDL192W, strain arf1, stronger effect = lower value 1.02 | locus YDR001C, strain nth1, stronger effect = lower value 0.977 | locus YDR069C, strain doa4, stronger effect = lower value 1.01 | locus YDR101C, strain arx1, stronger effect = lower value 1.01 | locus YDR137W, strain rgp1, stronger effect = lower value 0.98 | locus YDR150W, strain NUM1, stronger effect = lower value 1.02 | locus YDR159W, strain sac3, stronger effect = lower value 1.01 | locus YDR162C, strain NBP2, stronger effect = lower value 1 | locus YDR195W, strain ref2 1 | locus YDR297W, strain sur2, stronger effect = lower value 0.971 | locus YDR318W, strain mcm21, stronger effect = lower value 1.02 | locus YDR334W, strain swr1, stronger effect = lower value 0.942 | locus YDR335W, strain msn5, stronger effect = lower value 0.981 | locus YDR388W, stronger effect = lower value 1.02 | locus YDR392W, strain spt3, stronger effect = lower value 0.909 | locus YDR502C, strain sam2, stronger effect = lower value 1.01 | locus YEL003W, strain gim4, stronger effect = lower value 0.99 | locus YEL037C, strain rad23, stronger effect = lower value 0.988 | locus YEL061C, strain CIN8 (second series), stronger effect = lower value 0.982 | locus YEL061C, strain CIN8, stronger effect = lower value 1.01 | locus YER015W, strain faa2, stronger effect = lower value 0.982 | locus YER016W, strain bim1, stronger effect = lower value 1 | locus YER110C, stronger effect = lower value 1.02 | locus YER111C, strain swi4, stronger effect = lower value 0.983 | locus YER155C, strain BEM2 (second series), stronger effect = lower value 0.993 | locus YER155C, strain BEM2, stronger effect = lower value 1.01 | locus YER167W, strain BCK2, stronger effect = lower value 1 | locus YFR010W, strain ubp6, stronger effect = lower value 0.996 | locus YGL078C, strain dbp3, stronger effect = lower value 0.998 | locus YGL086W, strain mad1, stronger effect = lower value 1.01 | locus YGL167C, strain pmr1, stronger effect = lower value 0.987 | locus YGL173C, strain kem1, stronger effect = lower value 0.992 | locus YGL227W, strain vid30, stronger effect = lower value 0.99 | locus YGL240W, strain doc1, stronger effect = lower value 0.987 | locus YGL248W, strain PDE1, stronger effect = lower value 1.01 | locus YGL253W, strain hxk2, stronger effect = lower value 0.996 | locus YGR078C, strain PAC10, stronger effect = lower value 1.02 | locus YGR135W, strain pre9, stronger effect = lower value 1 | locus YGR229C, strain SMI1, stronger effect = lower value 1 | locus YGR252W, strain gcn5, stronger effect = lower value 0.93 | locus YHR013C, strain ard1, stronger effect = lower value 0.962 | locus YHR027C, strain rpn1, stronger effect = lower value 0.964 | locus YHR030C, strain SLT2, stronger effect = lower value 1.01 and 0.97 | locus YHR079C, strain IRE1 (second series), stronger effect = lower value 1.02 | locus YHR079C, strain IRE1, stronger effect = lower value 0.99 | locus YHR094C, strain hxt1, stronger effect = lower value 1.02 | locus YHR129C, strain ARP1, stronger effect = lower value 1 | locus YHR142W, strain chs7, stronger effect = lower value 0.974 | locus YHR200W, strain rpn10, stronger effect = lower value 1.02 | locus YIL066C, strain RNR3, stronger effect = lower value 1.02 | locus YIL073C, strain SPO22, stronger effect = lower value 1.04 | locus YIL125W, strain kgd1, stronger effect = lower value 1.01 | locus YIR030C, strain dcg1, stronger effect = lower value 1.02 | locus YJL092W, strain hpr5, stronger effect = lower value 0.983 | locus YJL095W, strain BCK1 (second series), stronger effect = lower value 0.982 | locus YJL095W, strain BCK1, stronger effect = lower value 1.01 | locus YJL115W, strain asf1, stronger effect = lower value 0.96 | locus YJL129C, strain trk1, stronger effect = lower value 0.999 | locus YJL134W, strain LCB3, stronger effect = lower value 1 | locus YJL154C, strain vps35, stronger effect = lower value 0.975 | locus YJL164C, strain tpk1, stronger effect = lower value 0.989 | locus YJL166W, strain qcr8, stronger effect = lower value 0.951 | locus YJL168C, strain set2, stronger effect = lower value 1.02 | locus YJL187C, strain SWE1 (second series), stronger effect = lower value 1.02 | locus YJL187C, strain SWE1, stronger effect = lower value 0.986 | locus YJR043C, strain POL32, stronger effect = lower value 1.01 | locus YJR066W, strain TOR1, stronger effect = lower value 0.918
